Hits are enriched below; roughly 19% of the tested compounds scored in any of these assays.
Marburg entry inh = inhibitors of Marburg virus binding or cell entry | Marburg virus pseudotyped entry inhibition, cell reporter | Potency, µM (top dose mostly 37.8 µM), inactives show at the highest dose activity change, negative = inhibition, hits mostly inhibitors | actives 1.8% (n = 300,000); calls by dose curve; tested in HEK293 cells; note: potency is the fitted concentration of half-maximal effect; % is set by controls: 0 for no effect and ±100 for the full control effect
Pf growth 96h = P. falciparum growth inhibition at 96 hours; actives 6.9% (n = 320,000); Potency, µM (doses to about 28.7 µM), inactives show at the highest dose activity change, negative = inhibition, hits mostly inhibitors; P. falciparum luciferase reporter growth, 96 h; note: potency is the fitted concentration of half-maximal effect; % is set by controls: 0 for no effect and ±100 for the full control effect
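Plates of compound plus infected erythrocytes (2% hematocrit, 0.05% parasitemia final) incubate 96 hours, 37 C, 5% CO2. Detection reagent added; reduced luminescence from the parasites' luciferase reporter flags inhibition.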
LASV entry inh = blocks Lassa virus binding to or entry into cells; Lassa virus pseudotype entry inhibition, cell reporter; Potency, µM (titrated, usually from 37.9 µM), inactives show at the top dose activity change, negative = inhibition, actives largely listed as inhibitors; actives 1.2% (n = 300,000); calls by dose curve; tested in HEK293 cells; note: potency is the fitted concentration of half-maximal effect; % is set by controls: 0 for no effect and ±100 for the full control effect; nearly all actives have a fitted effect of over 50% in size
Shiga toxin inh = inhibitors of Shiga toxin in Vero cells. Vero cells, Shiga toxin protein synthesis inhibition reporter. inhibition, % at 38.7 µM. actives 9.2% (n = 290,000). AID 2315; in the data active = inhibition mostly above about 28%, no sharp cut-off; inactive = mostly below about 43%; note: 0% is about no effect
Cycloheximide cs = counter-screen for Shiga toxin inhibitors: cycloheximide protein synthesis inhibition; cell reporter, cycloheximide protein synthesis inhibition counterscreen; max response, %; actives 12% (n = 300,000); in the data active = max response mostly above about 13%, no sharp cut-off; inactive = mostly below about 14%; note: read at 38.3 µM for the half of the compounds with a filed dose; 0% is about no effect
Pf growth 48h = inhibits P. falciparum growth in the first generation, 48 h. Potency, µM (top dose mostly 28.7 µM), inactives show at the top dose activity change, negative = inhibition, actives largely listed as inhibitors. P. falciparum luciferase growth in erythrocytes, 48 h. actives 5.9% (n = 310,000); note: potency is the fitted concentration of half-maximal effect; % is set by controls: 0 for no effect and ±100 for the full control effect
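Erythrocytes infected with P. falciparum carrying an integrated firefly luciferase reporter (2% hematocrit, 0.1% parasitemia final) were exposed to compounds in RPMI 1640 with 0.5% Albumax at 37 C, 5% CO2. Growth inhibition was scored as reduced luminescence.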
Numbers without * were called inactive; ? = inconclusive; · = not tested or not shown; + = active, no number; [ ] = remark or other dose. Unless noted, calls come from the whole dose curve; as a rule, active = well fitted inhibition curve with a large enough effect; inconclusive = small, poorly fitted or top-dose-only effect, or another doubt; inactive = no such curve, though single readings can be large or run the other way.

SMILES	Marburg entry inh	Pf growth 96h	LASV entry inh	Shiga toxin inh	Cycloheximide cs	Pf growth 48h
COc1ccc(N(CC(=O)N2CCN(c3cccc(Cl)c3)CC2)S(=O)(=O)c2c(C)noc2C)cc1	-8%[46.1 µM]	?	?	-7	-1	10µM*
COc1ccc(/C=C/C=N/NC(=O)COc2ccc(OC)cc2)cc1	0%	-21%	0.79µM*	43*	17	-7%
COc1ccc(NS(=O)(=O)c2cc(NC(=O)c3cnccn3)ccc2OC)cc1Br	?	-21%	?	-8	-1	-19%
COc1ccc(/C=C2\CCOC2=O)cc1	17%	43%	?	24	19	116%
Cc1cccc(-c2nc3ccc(C(=O)N4CCC5(CC4)OCCO5)cc3nc2-c2cccc(C)c2)c1	?	?	?	-2	3	10µM*
Cc1cccc(NC(=O)CCCc2ccccc2)c1	·	130%	·	73*	57*	96%
CCC(=O)Nc1ccc(-c2csc(NNC(C)=O)n2)cc1	?	45%	-5%	2	-1	-1%
CCOC(=O)c1ccc(Nc2sc(C(=O)c3cccc([N+](=O)[O-])c3)c(N)c2C#N)cc1	·	31%	·	3	-2	40%
CC1=CCC2C(=O)N(CCc3c[nH]c4ccccc34)C(=O)C2C1 (stereo not drawn)	13%	?	20%	+	23*	?
Cc1ccc(-c2nnn(CC(=O)N(CC3CCCO3)C(C(=O)NCC3CCCO3)c3ccc(F)cc3)n2)o1 (stereo not drawn)	-5%	?	0%	-5	-2	-25%
O=C1c2ccccc2NC(c2ccc3c(c2)OCO3)N1O (stereo not drawn)	?	0.37µM*	-3%	13	11	-26%
COc1ccc(-n2c(/C=C/c3ccc(O)c(O)c3)nc3ccccc3c2=O)cc1	·	2.3µM*	·	17	2	5.2µM*
Cc1ccc(NC(=O)C2(N(C(=O)Cn3nnnc3N)c3ccc(C)cc3)CCCCC2)cc1	?	13µM*	-12%	-30	-2	15%
Cc1ccc(C(=O)COC(=O)CNS(=O)(=O)c2ccc(C)cc2)cc1	3%	?	2%	13	5	8%
O=C(CN1CCN(C(c2ccccc2)c2ccccc2)CC1)N1CCN(c2ccccc2)CC1	·	?	·	-4	-2	12µM*
O=C(CSC1=NNC(c2ccccn2)S1)Nc1ccccc1 (stereo not drawn)	·	?	·	36	22*	?
C=CCc1ccccc1OCC(O)CN1CCN(c2ccccc2F)CC1 (stereo not drawn)	-36%	?	2%	-10	-4	0%
CCOC(=O)c1nc2c(ccc3ccccc32)cc1C	-16%[14.2 µM]	44%	27%	42*	17*	39%
NNC(=O)c1cc2c(s1)CCCCCC2	-1%	?	-23%	-4	-2	?
CCC(Sc1ccc2nnc(-c3ccc(OC)c(OC)c3)n2n1)C(=O)O (stereo not drawn)	0%	?	2%	-16	-6	·
Cc1cc2c(cc(C(=O)OC(C(=O)NCC3CCCO3)C(C)C)n2C)o1 (stereo not drawn)	-19%	?	-34%	34	15*	25%
CC(C)(C)Nc1c2ccccc2nc2ccccc12	-10%[46.1 µM]	8%	8%[46.1 µM]	-5	-2	?
CCCCOC(=O)c1ccc(NC(=O)COC(=O)CSc2nc(C)cc(C)n2)cc1	4%	76%	?	58*	21*	40%
Cc1ccc(C)c(N2CCN(S(=O)(=O)c3ccc4c(c3)NC(=O)CC(=O)N4)CC2)c1	·	-12%	·	-3	0	3%
Cc1cc(C)c(C)c(OCC(=O)O/N=C(\N)c2ccccn2)c1	-18%	?	?	32	22	·
SMILES	Marburg entry inh	Pf growth 96h	LASV entry inh	Shiga toxin inh	Cycloheximide cs	Pf growth 48h
COC(=O)c1ccccc1NC(=O)c1cccc(COc2ccccc2Cl)c1	?	204%	?	89*	86*	·
OCCNc1nc(Nc2cccc(O)c2)nc2ccccc12	?	0.1µM*	-12%	13	-3	2.3µM*
Cc1ccc(CNCc2ccccc2Cl)cc1	-13%	51%	0%	22	16*	·
CCC(NC(=S)NCc1ccc(F)cc1)c1ccc(C)cc1 (stereo not drawn)	10µM*	10µM*	?	35	1	9.3µM*
COc1ccc(Oc2cnc3ccccc3n2)cc1	5%[46.1 µM]	157%	-3%	51*	31*	132%
CC(C)(C)c1nnc(NC(=O)COc2ccc3c(c2)OCO3)s1	?	?	-20%[46.1 µM]	·	·	104%
CCOC(=O)C(CC(=O)c1ccccc1)CC(=O)c1ccccc1	·	75%	·	113*	39*	75%
Oc1c(Cl)cc(Cl)cc1CN1CCN(Cc2ccccc2)CC1	-21%	0.74µM*	14%	28	20*	1.2µM*
O=S(=O)(NCc1ccco1)c1cccc2cccnc12	20%	6%	22%	8	-1	-11%
CN(C(=O)CSCC(=O)Nc1ccc(Cl)cc1)C1CCCCC1	?	·	-11%[46.1 µM]	·	·	·
CCc1ccc(N2CC(C(=O)OCC(=O)Nc3ccc([N+](=O)[O-])cc3)CC2=O)cc1 (stereo not drawn)	-27%	-6%	-1%	·	·	?
Cc1ccc(C)c(/C(O)=C2\C(=O)C(=O)N(CCCN3CCOCC3)C2c2cccnc2)c1 (stereo not drawn)	?	1.9µM*	-9%	-10	-2	15%
O=C(Nc1ccccn1)C(=O)Nc1ccccn1	·	197%	·	39*	30*	329%
Cc1nn(C)cc1CN(C)C(=O)CCc1nnc(CCC2CCCCC2)o1	·	0%	·	64	11*	-5%
COc1ccc(CN(Cc2cc3ccc(C)cc3[nH]c2=O)Cc2nnnn2C2CCCC2)cc1	?	?	?	3	-1	?
Cc1ncc(CO)c(/C=N/NC(=O)c2ccoc2C)c1O	?	-6%	-22%	·	·	?
COc1cc(C#Cc2c(-c3cncn3C)n(C)c3ccc(-c4ccc5[nH]ccc5c4)cc23)cc(OC)c1	·	0.83µM*	·	·	·	1.5µM*
CCOC(=O)C1CCN(Cc2ccc(F)c(F)c2)CC1	-1%	28%	6%	-17	-3	·
O=C(Nc1ccccc1Br)C1CC(=O)N(c2ccc3c(c2)OCCO3)C1 (stereo not drawn)	-1%	?	-7%	·	·	?
CC(C)CC(C(=O)NCC1CCCO1)N(C(=O)Cn1nnc(-c2ccc(F)cc2)n1)c1cccc(C(F)(F)F)c1 (stereo not drawn)	?	0%	-1%	0	1	?
CC(C)CC(=O)NC(=S)Nc1sc2c(c1C(N)=O)CCC2	-18%[46.1 µM]	61%	1%	30	16	50%
Cc1cccc(CN2CCN(C3CCCC3)C(CCO)C2)n1 (stereo not drawn)	5%	10%	1%	28	-2	0%
CSCCC(NS(=O)(=O)c1ccc2c(c1)oc(=O)n2C)C(=O)NCc1ccc(F)cc1 (stereo not drawn)	?	·	16%[46.1 µM]	·	·	·
Cc1cccc(CN2CCC(Oc3ccc(C(=O)N4CCCC4)cc3)CC2)n1	19%	2.3µM*	0%	-5	-1	?
CCC(/C=C1\Sc2ccc(OC)cc2N1CC)=C\c1sc2ccc(OC)cc2[n+]1CCCS(=O)(=O)[O-]	?	?	?	-5	-10	?
OC1CCN(c2c3c(nc4cc(-c5ccc(F)cc5)nn24)CCC3)CC1	-1%	?	-16%	-6	2	?
Cc1ccc(NC(=O)CCn2cccn2)c(C)c1	·	·	0%[46.1 µM]	·	·	·
